Measurements published in PubChem BioAssay.
For part of these data: Results with a measured potency or affinity are listed apart. The source made the active and inactive calls. Unless noted, how the calls were made is not given here.

Legend:
[1] = antimalarial activity against Dd2 strain (AID 2302;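 active means growth inhibition above 50% at the single 2 µM test dose, taken to imply half-maximal potency below 2 µM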;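 further: 0% = DMSO untreated growth and 100% = chloroquine plus artemisinin killed control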); settings: P. falciparum Dd2 in RBCs, LDH growth readout, 72 h; at 2 µM; stronger effect = higher value
[2] = HepG2 cytotoxicity, primary screen, cytotoxicity control for P. falciparum antimalarial project, cell-based, ATP luminescence (AID 2303;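 active means inhibition above 50%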;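 further: 0% = DMSO wells and 100% = digitonin-killed cells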); settings: HepG2 viability, 24-48 h, at 10 µM, stronger effect = higher value
[3] = target: L-lactate dehydrogenase (Plasmodium falciparum (isolate CDC / Honduras)) (UniProt Q27743); assay: PfLDH activity inhibition – cell lysate, 3D7 strain, counter-screen for P. falciparum growth inhibition project (AID 2304);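 further: 0% = vehicle and 100% = reference inhibitor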; settings: P. falciparum 3D7 crude extract, LDH APAD/NBT absorbance; at 2 µM; stronger effect = higher value
Chain of L-lactate dehydrogenase (Plasmodium falciparum (isolate CDC / Honduras)) (Q27743 whole entry, looked up): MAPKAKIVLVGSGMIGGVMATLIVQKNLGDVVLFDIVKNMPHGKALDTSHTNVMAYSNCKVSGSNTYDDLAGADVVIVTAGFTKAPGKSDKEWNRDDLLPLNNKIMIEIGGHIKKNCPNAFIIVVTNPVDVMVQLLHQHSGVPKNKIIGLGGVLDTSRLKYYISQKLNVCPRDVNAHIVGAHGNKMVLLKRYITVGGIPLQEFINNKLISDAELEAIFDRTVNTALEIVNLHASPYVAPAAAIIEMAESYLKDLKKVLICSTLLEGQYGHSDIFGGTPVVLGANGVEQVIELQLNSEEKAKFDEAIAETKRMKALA

[4] = inhibition of 3D7 malaria parasite growth – strain 3D7 (AID 2306);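 further: 0% = DMSO wells and 100% = chloroquine plus artemisinin control wells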; settings: P. falciparum 3D7 erythrocytic growth, LDH absorbance, 72 h; at 2 µM; stronger effect = higher value
[5] = target: Calcium-dependent protein kinase 1 (Plasmodium falciparum (isolate 3D7)) (UniProt P62344); assay: PfCDPK1 kinase inhibitors, biochemical, TCAMS library (AID 1159585; cut-off not given, nearly all actives have IC50 up to about 0.98 µM;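 further: inhibitors leave more ATP so luminescence rises with inhibition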); settings: recombinant PfCDPK1, Kinase-Glo ATP depletion luminescence
Chain of Calcium-dependent protein kinase 1 (Plasmodium falciparum (isolate 3D7)) (P62344 whole entry, looked up): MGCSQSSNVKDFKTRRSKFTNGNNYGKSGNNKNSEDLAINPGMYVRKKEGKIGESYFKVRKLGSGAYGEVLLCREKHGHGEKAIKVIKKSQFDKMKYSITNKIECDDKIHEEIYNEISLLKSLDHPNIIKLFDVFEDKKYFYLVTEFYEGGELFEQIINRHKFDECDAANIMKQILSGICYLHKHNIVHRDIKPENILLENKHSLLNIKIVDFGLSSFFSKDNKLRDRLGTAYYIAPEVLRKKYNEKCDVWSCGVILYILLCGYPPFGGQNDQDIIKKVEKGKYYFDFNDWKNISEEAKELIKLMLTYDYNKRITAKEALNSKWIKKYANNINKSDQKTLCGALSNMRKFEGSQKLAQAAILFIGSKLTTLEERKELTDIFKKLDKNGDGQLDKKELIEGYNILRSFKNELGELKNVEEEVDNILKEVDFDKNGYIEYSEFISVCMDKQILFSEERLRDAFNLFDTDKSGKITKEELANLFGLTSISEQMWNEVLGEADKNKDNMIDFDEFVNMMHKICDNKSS

[6] = target: Plasmodium falciparum protein kinase 6 (PK6, PF3D7_1337100) (UniProt Q8IDW1); assay: PfPK6 kinase inhibitors, biochemical, TCAMS library (AID 1159586); settings: recombinant PfPK6, Kinase-Glo ATP depletion luminescence
Chain of Plasmodium falciparum protein kinase 6 (PK6, PF3D7_1337100) (Q8IDW1 1-305): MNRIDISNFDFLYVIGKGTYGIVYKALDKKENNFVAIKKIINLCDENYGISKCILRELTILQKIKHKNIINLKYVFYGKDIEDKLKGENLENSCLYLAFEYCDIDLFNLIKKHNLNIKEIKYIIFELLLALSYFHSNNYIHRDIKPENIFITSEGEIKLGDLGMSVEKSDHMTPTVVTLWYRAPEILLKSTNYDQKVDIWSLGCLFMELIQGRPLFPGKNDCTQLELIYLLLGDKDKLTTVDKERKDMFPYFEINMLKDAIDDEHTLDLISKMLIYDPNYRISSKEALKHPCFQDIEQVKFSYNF

[7] = target: Protein kinase 7 (PK7), Plasmodium falciparum 3D7 (PF3D7_0213400) (UniProt Q7YTF7); assay: inhibition of Plasmodium PK7 catalytic activity – biochemical, TCAMS antimalarial set, Kinase-Glo luminescence (AID 1159587); settings: recombinant PfPK7, Kinase-Glo ATP depletion luminescence
Chain of Protein kinase 7 (PK7), Plasmodium falciparum 3D7 (PF3D7_0213400) (Q7YTF7 1-343): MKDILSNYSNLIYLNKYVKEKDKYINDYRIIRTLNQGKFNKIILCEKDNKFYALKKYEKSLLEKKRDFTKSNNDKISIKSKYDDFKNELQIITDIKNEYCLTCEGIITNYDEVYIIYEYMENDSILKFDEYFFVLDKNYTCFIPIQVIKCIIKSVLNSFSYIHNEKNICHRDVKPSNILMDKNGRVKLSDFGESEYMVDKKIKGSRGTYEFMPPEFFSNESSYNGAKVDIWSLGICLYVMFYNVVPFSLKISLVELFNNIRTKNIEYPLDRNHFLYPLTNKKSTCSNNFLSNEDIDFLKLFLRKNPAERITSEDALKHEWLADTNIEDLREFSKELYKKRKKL

[8] = target: Calcium-dependent protein kinase 4 (Plasmodium falciparum (isolate 3D7)) (UniProt Q8IBS5); assay: PfCDPK4 kinase inhibitors, biochemical, TCAMS library (AID 1159588; cut-off not given, nearly all actives have IC50 up to about 0.91 µM); settings: recombinant PfCDPK4, Kinase-Glo ATP depletion luminescence
Chain of Calcium-dependent protein kinase 4 (Plasmodium falciparum (isolate 3D7)) (Q8IBS5 whole entry, looked up): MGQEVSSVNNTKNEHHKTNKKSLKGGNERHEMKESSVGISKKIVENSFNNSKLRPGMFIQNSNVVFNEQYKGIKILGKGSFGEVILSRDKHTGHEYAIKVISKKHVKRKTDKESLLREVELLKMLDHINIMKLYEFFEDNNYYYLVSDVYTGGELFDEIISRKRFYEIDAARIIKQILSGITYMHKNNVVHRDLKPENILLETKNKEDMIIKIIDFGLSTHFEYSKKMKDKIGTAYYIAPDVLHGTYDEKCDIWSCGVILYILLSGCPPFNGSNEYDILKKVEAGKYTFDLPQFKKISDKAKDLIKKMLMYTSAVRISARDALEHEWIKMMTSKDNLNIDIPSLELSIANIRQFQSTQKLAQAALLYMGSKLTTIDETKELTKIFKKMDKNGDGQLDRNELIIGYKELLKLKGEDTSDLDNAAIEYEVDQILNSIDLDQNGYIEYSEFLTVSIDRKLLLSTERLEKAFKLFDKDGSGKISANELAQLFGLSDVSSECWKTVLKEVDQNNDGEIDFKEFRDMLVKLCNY

CN1CCN(c2cccc(Nc3nccc(NCC(O)c4ccccc4)n3)c2)CC1 (configuration not stated)
active: growth inhibition [4] 101%
inactive: growth inhibition [1] 4% | inhibition [2] 30% | inhibition [3] -2% | outcome [5] | outcome [6] | outcome [7] | outcome [8]

O=C(Nc1ccsc1)Nc1cccc(-c2ccc(-c3nc4ccc(C(F)(F)F)cc4[nH]3)cc2)c1
active: growth inhibition [4] 99%
inactive: growth inhibition [1] 36% | inhibition [2] 45% | inhibition [3] -2% | outcome [5] | outcome [6] | outcome [7] | outcome [8]

CN1CCc2cc(NS(=O)(=O)c3ccc(-c4ccc(Cl)s4)cc3)c(N3CCCCC3)cc2CC1
active: growth inhibition [4] 98%
inactive: growth inhibition [1] 29% | inhibition [2] 14% | inhibition [3] 3% | outcome [5] | outcome [6] | outcome [7] | outcome [8]

Cc1cccc2[nH]c(-c3ccc(-c4ccc(CN5CC(C)OC(C)C5)cc4)cc3)nc12 (configuration not stated)
inactive: inhibition [2] 37% | inhibition [3] 3% | outcome [5] | outcome [6] | outcome [7] | outcome [8]
active: growth inhibition [1] 96% | growth inhibition [4] 97%

COC(=O)c1ccc(N2CCN(CCCCNC(=O)c3ccc(NC(=O)c4ccc(Cl)cc4)cc3)CC2)c(OC)c1
active: growth inhibition [4] 82%
inactive: growth inhibition [1] 1% | inhibition [2] 11% | inhibition [3] 3% | outcome [5] | outcome [6] | outcome [7] | outcome [8]

CN1C(=CC(=O)NC(=O)c2ccccc2)C(C)(C)c2ccccc21
inactive: inhibition [2] -5% | inhibition [3] 4% | outcome [5] | outcome [6] | outcome [7] | outcome [8]
active: growth inhibition [1] 89% | growth inhibition [4] 93%

COc1ccc(CNC(=O)Nc2cc3cc(-c4ccc(CN5CCCC5)cc4)ccc3n3c(C)nnc23)cc1
active: growth inhibition [1] 100% | inhibition [2] 100% | growth inhibition [4] 101%
inactive: inhibition [3] -3% | outcome [5] | outcome [6] | outcome [7] | outcome [8]

Nc1nc(N)c2c(ccc3c2ccn3C2C=CCCC2)n1 (configuration not stated)
inactive: inhibition [3] -2% | outcome [5] | outcome [6] | outcome [7] | outcome [8]
active: growth inhibition [1] 65% | inhibition [2] 68% | growth inhibition [4] 94%

Cc1cccc2[nH]c(-c3ccc(-c4ccc(NC(=O)Nc5ccc(F)c(F)c5F)cc4)cc3)nc12
active: growth inhibition [1] 97% | inhibition [2] 51% | growth inhibition [4] 100%
inactive: inhibition [3] -1% | outcome [5] | outcome [6] | outcome [7] | outcome [8]

O=[N+]([O-])c1cccc(CNCC2CCN(CCc3ccccc3)CC2)c1
active: growth inhibition [4] 98%
inactive: growth inhibition [1] 11% | inhibition [2] 15% | inhibition [3] -6% | outcome [5] | outcome [6] | outcome [7] | outcome [8]

CCN(CC)c1nc(Nc2cc(C)ccc2C)nc(Nc2ccccc2O)n1
active: growth inhibition [1] 99% | growth inhibition [4] 101%
inactive: inhibition [2] -9% | inhibition [3] 2% | outcome [5] | outcome [6] | outcome [7] | outcome [8]

Cc1cnc(NCC2CCCCC2)nc1N[C@@H](CC(C)C)C(=O)Nc1ccccc1
active: growth inhibition [1] 55% | growth inhibition [4] 96%
inactive: inhibition [2] 12% | inhibition [3] -2% | outcome [5] | outcome [6] | outcome [7] | outcome [8]

Cc1nnc2c(NC(=O)NC3CCCC3)cc3ccc(-c4cccc(CN(C)C)c4)cc3n12
active: growth inhibition [4] 90%
inactive: growth inhibition [1] 25% | inhibition [2] 42% | inhibition [3] 3% | outcome [5] | outcome [6] | outcome [7] | outcome [8]

COc1ccc(CN2CCC(CNC(C)c3cccc4ccccc34)CC2)cc1 (configuration not stated)
inactive: growth inhibition [1] 26% | inhibition [3] -2% | outcome [5] | outcome [6] | outcome [7] | outcome [8]
active: inhibition [2] 58% | growth inhibition [4] 102%

O=C(/C=C/c1ccc(Cl)c(Cl)c1)N1CCC(CCCN2CCC(c3c[nH]c4ccc(O)cc34)CC2)CC1
active: growth inhibition [1] 99% | inhibition [2] 60% | growth inhibition [4] 102%
inactive: inhibition [3] 1% | outcome [5] | outcome [6] | outcome [7] | outcome [8]

c1ccc2[nH]c(-c3ccc(-c4ccc(CN5CCN(c6ccncc6)CC5)cc4)cc3)nc2c1
inactive: inhibition [2] 48% | inhibition [3] -3% | outcome [5] | outcome [6] | outcome [7] | outcome [8]
active: growth inhibition [1] 100% | growth inhibition [4] 101%

O=[N+]([O-])c1cccc(CNC2CCN(Cc3ccc(C(F)(F)F)cc3)CC2)c1
inactive: growth inhibition [1] 28% | inhibition [2] 0% | inhibition [3] 1% | outcome [5] | outcome [6] | outcome [7] | outcome [8]
active: growth inhibition [4] 99%

Cc1c(-c2ccccc2)ccc2[nH]cc(CC#N)c12
active: growth inhibition [1] 85% | growth inhibition [4] 95%
inactive: inhibition [2] 2% | inhibition [3] -2% | outcome [5] | outcome [6] | outcome [7] | outcome [8]

O=C(NC1CCN(CCCOc2ccnc3cc(Cl)ccc23)C1)c1ccc(Br)cc1 (configuration not stated)
inactive: inhibition [2] 21% | inhibition [3] 2% | outcome [5] | outcome [6] | outcome [7] | outcome [8]
active: growth inhibition [1] 87% | growth inhibition [4] 86%

COc1cccc(-c2nc3c(N4CCN(c5ccncc5)CC4)cccc3n2CC2CCCCCN2)n1 (configuration not stated)
active: growth inhibition [4] 91%
inactive: growth inhibition [1] 31% | inhibition [2] 12% | inhibition [3] 3% | outcome [5] | outcome [6] | outcome [7] | outcome [8]

COc1cccc(CN2CCCN(Cc3cccc(NC(=O)c4ccc(Cl)c(Cl)c4)c3)CC2)c1
active: growth inhibition [4] 89%
inactive: growth inhibition [1] 11% | inhibition [2] 26% | inhibition [3] 0% | outcome [5] | outcome [6] | outcome [7] | outcome [8]

CC(=O)Nc1ccc(C(=O)Nc2cccc(-c3ccc(-c4nc5ccc(C(F)(F)F)cc5[nH]4)s3)c2)cn1
active: growth inhibition [1] 98% | growth inhibition [4] 100%
inactive: inhibition [2] 42% | inhibition [3] 3% | outcome [5] | outcome [6] | outcome [7] | outcome [8]

O=C(/C=C/c1ccc(Cl)cc1Cl)NCCCCCN1CCC(c2c[nH]c3ccccc23)CC1
active: inhibition [2] 95% | growth inhibition [4] 99%
inactive: growth inhibition [1] 9% | inhibition [3] 1% | outcome [5] | outcome [6] | outcome [7] | outcome [8]

CCN(CCN(C)C)Cc1ccc(-c2ccc(NS(=O)(=O)c3cccc(Cl)c3)cc2)cc1
inactive: growth inhibition [1] 40% | inhibition [2] 43% | inhibition [3] 4% | outcome [5] | outcome [6] | outcome [7] | outcome [8]
active: growth inhibition [4] 97%

CN1CCc2ccc(NC(=O)Nc3cccc([N+](=O)[O-])c3)cc2C1
inactive: growth inhibition [1] 3% | inhibition [2] -5% | inhibition [3] 0% | outcome [5] | outcome [6] | outcome [7] | outcome [8]
active: growth inhibition [4] 87%

CC(C)CC(=O)Nc1cc(=O)[nH]c2nc(-c3ccccc3)nn12
active: growth inhibition [1] 85% | growth inhibition [4] 89%
inactive: inhibition [2] -6% | inhibition [3] -6% | outcome [5] | outcome [6] | outcome [7] | outcome [8]

CC(C)CCN(Cc1cncn1Cc1cccc(C(F)(F)F)c1)C(=O)c1ccccc1C#N
inactive: inhibition [2] -4% | inhibition [3] -2% | outcome [5] | outcome [6] | outcome [7] | outcome [8]
active: growth inhibition [1] 96% | growth inhibition [4] 99%

CC(C)NCc1ccc(-c2ccc(-c3nc4ccc(C(F)(F)F)cc4[nH]3)s2)cc1
inactive: inhibition [2] 30% | inhibition [3] 1% | outcome [5] | outcome [6] | outcome [7] | outcome [8]
active: growth inhibition [1] 94% | growth inhibition [4] 101%

CC1CCCCN1CCCNc1ncc2c(-c3ccc(NC(=O)Nc4cc(C(F)(F)F)ccc4F)c(F)c3)nn(C)c2n1 (configuration not stated)
inactive: inhibition [2] 27% | inhibition [3] 2% | outcome [5] | outcome [6] | outcome [7] | outcome [8]
active: growth inhibition [1] 97% | growth inhibition [4] 101%

O=C(Cc1ccccc1)NC(c1ccc(Cl)cc1)c1ccc2cccnc2c1O (configuration not stated)
active: growth inhibition [1] 64% | inhibition [2] 50% | growth inhibition [4] 93%
inactive: inhibition [3] -2% | outcome [5] | outcome [6] | outcome [7] | outcome [8]

Oc1cc(Nc2ccnc3cc(-c4ccc(CN5CCCCC5)o4)ccc23)c(Cl)cc1F
inactive: inhibition [2] 30% | inhibition [3] 5% | outcome [5] | outcome [6] | outcome [7] | outcome [8]
active: growth inhibition [1] 81% | growth inhibition [4] 101%

COc1cc2c(cc1N1C[C@@H](C)N[C@@H](C)C1)N(C(=O)c1ccc(-c3ccc(-c4ncc[nH]4)cc3C)cc1)CC2
active: growth inhibition [1] 58% | growth inhibition [4] 98%
inactive: inhibition [2] 7% | inhibition [3] -2% | outcome [5] | outcome [6] | outcome [7] | outcome [8]

CCN(CC)CCCN(CCCN(CC)CC)c1cc(C)nc(Nc2ccc3cc(Br)ccc3c2)n1
inactive: inhibition [2] 12% | inhibition [3] 3% | outcome [5] | outcome [6] | outcome [7] | outcome [8]
active: growth inhibition [1] 73% | growth inhibition [4] 100%

CCC1CN2CCc3cc(OC)c(OC)cc3C2CC1CC1NCCc2cc(OC)c(OC)cc21 (configuration not stated)
inactive: inhibition [2] 42% | inhibition [3] -3% | outcome [5] | outcome [6] | outcome [7] | outcome [8]
active: growth inhibition [1] 98% | growth inhibition [4] 103%

CC(C)CCN(Cc1cncn1Cc1cccc(C(F)(F)F)c1)C(=O)c1cncc(-c2ccccc2)c1
active: growth inhibition [4] 100%
inactive: growth inhibition [1] 4% | inhibition [2] 15% | inhibition [3] -3% | outcome [5] | outcome [6] | outcome [7] | outcome [8]

O=C(Nc1cccc(F)c1)N(Cc1ccc(-c2cccc(CN3CCNCC3)c2)cc1)C1CCN(Cc2ccccc2)CC1
inactive: inhibition [2] 13% | inhibition [3] -1% | outcome [5] | outcome [6] | outcome [7] | outcome [8]
active: growth inhibition [1] 54% | growth inhibition [4] 97%

CC(=O)Nc1cccc(C(=O)Nc2cccc(-c3ccc(-c4nc5ccc(F)cc5[nH]4)cc3)c2)c1
active: inhibition [2] 60% | growth inhibition [4] 95%
inactive: growth inhibition [1] 9% | inhibition [3] 5% | outcome [5] | outcome [6] | outcome [7] | outcome [8]

Cc1cccc2[nH]c(-c3cccc(-c4ccc(NC(=O)Nc5cccc(C#N)c5)cc4)c3)nc12
inactive: inhibition [3] 6% | outcome [5] | outcome [6] | outcome [7] | outcome [8]
active: growth inhibition [1] 91% | inhibition [2] 50% | growth inhibition [4] 101%

Cc1cc(NCCc2ccccc2)nc(NC(=NCC(=O)OC(C)(C)C)Nc2ccc(C(F)(F)F)cc2)n1
active: growth inhibition [1] 97% | growth inhibition [4] 100%
inactive: inhibition [2] 23% | inhibition [3] 2% | outcome [5] | outcome [6] | outcome [7] | outcome [8]
